Most compounds without a hit are left out; they make up all but 6.1% or so of the library.
TGFb SMAD3 inh – TGF-b pathway inhibition | HepG2 CAGA-GFP TGF-b/SMAD3 reporter, GFP fluorescence, 18 h; TGF-beta stimulated, 500 pg/mL final | Potency, µM (highest dose often 46.1 µM), without a hit: at the highest dose activity, negative = inhibition, hits mostly inhibitors | 1.2% of 410,000 active | AID 588855; note: % is set by controls: 0 for no effect and ±100 for the full control effect; nearly all actives have a fitted effect of over 65% in size
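TGF-beta reporter screen: HEPG2 CAGA-GFP, 1% FBS, 500 pg/mL TGF-beta final, 18 h; per-cell GFP summed per well; curves fitted and categorized by class.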
ATXN viability – cell viability loss in ATXN counter-screen | 0.49% of 400,000 active | S2 cells (HEK-293 line with an ATXN2-luciferase reporter) viability, CellTiter-Fluor protease fluorescence, 24 h | Potency, µM (series often up to 56.7 µM), actives largely listed as cytotoxic; note: nearly all actives have a fitted effect of over 40% in size
ATXN2 expr inh – reduces ATXN2 reporter expression in HEK-293 cells; HEK-293 ATXN2-luciferase reporter, luminescence, 24 h; Potency, µM (series often up to 57 µM), for inactives: top-dose activity change, negative = inhibition, usual class: inhibitors; 0.72% of 360,000 active; AID 1745845; note: % is set by controls: 0 for no effect and ±100 for the full control effect; nearly all actives have a fitted effect of over 55% in size
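ATXN2-luciferase reporter cells (luciferase flanked by upstream and downstream ATXN2 gene portions) were treated 24 h at 37 °C with compounds at up to 57 uM. SteadyGlo luminescence gave expression; GF-AFC fluorescence gave viability.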
RORg inh – blocks mouse ROR gamma transcriptional activity | Potency, µM (doses to about 53.6 µM), without a hit: top-dose activity change, negative = inhibition, actives largely listed as inhibitors | Drosophila S2 Gal4-RORgamma UAS-luciferase reporter, 20 h | AID 2551 | P51450 | 5.4% of 310,000 active; note: % is set by controls: 0 for no effect and ±100 for the full control effect; nearly all actives have a fitted effect of over 60% in size
Target sequence (P51450 whole entry, looked up, the tested form may be a part): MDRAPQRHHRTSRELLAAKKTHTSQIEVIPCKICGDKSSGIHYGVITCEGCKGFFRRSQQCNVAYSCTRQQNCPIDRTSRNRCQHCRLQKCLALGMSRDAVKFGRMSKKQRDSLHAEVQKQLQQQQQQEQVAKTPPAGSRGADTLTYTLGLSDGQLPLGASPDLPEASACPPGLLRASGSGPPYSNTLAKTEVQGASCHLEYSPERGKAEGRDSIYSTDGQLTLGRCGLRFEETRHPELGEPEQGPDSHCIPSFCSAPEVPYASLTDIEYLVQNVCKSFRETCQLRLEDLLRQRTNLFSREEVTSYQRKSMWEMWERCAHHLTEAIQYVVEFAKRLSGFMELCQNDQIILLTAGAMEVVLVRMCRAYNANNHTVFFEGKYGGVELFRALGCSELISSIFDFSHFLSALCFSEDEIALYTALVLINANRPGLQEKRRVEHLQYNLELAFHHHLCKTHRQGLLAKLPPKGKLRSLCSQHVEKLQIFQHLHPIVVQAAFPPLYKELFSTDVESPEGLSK
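ROR gamma transcriptional activity was tracked as Gal4-UAS luciferase output in stably transfected Drosophila Schneider cells, with compound added 1 hr before 700 uM copper sulfate induction and a 20 hr ambient-temperature incubation.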
HepG2 viability – counter-screen for TGF-b inhibitors: cytotoxicity in HepG2 cells | 0.76% of 410,000 active | HepG2 CAGA-GFP viability, ATP luminescence, 18 h | Potency, µM (series often up to 46.1 µM), without a hit: at the highest dose activity change, negative = cytotoxicity, hits mostly cytotoxic
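HepG2 CAGA-GFP cells (1000/well, DMEM with 1% FBS) received compound, then TGF-beta at 500 pg/mL final, and were incubated 18 hours at 37 degrees C. Viability was read by CellTiter-Glo luminescence. Media-only wells were set as complete cell-killing and DMSO as no toxicity.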
Gal4-VP16 FLuc – counter-screen for ROR gamma inhibitors: Gal4-VP16 reporter; Drosophila S2 Gal4-VP16 UAS-luciferase, luminescence, 20 h; Potency, µM (titrated, usually from 53.6 µM), without a hit: at the highest dose activity, negative = inhibition, actives largely listed as inhibitors; 3.5% of 310,000 active; AID 2546;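 note: Gal4-VP16 expression switched on by copper sulfate through the metallothionein promoter; % is set by controls: 0 for no effect and ±100 for the full control effect; nearly all actives have a fitted effect of over 50% in size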
* hit, by the source's call; i = inactive; ? = inconclusive; . = not tested or not shown; [ ] = remark or other dose. Calls come from the whole dose curve; as a rule, active = well fitted curve in the direction sought with a large enough effect; inconclusive = small, poorly fitted or top-dose-only effect, or another doubt; inactive = no such curve, though single readings can be large; an effect the other way counts as inactive or inconclusive. Potency is the fitted concentration of half-maximal effect.

SMILES	TGFb SMAD3 inh	ATXN viability	ATXN2 expr inh	RORg inh	HepG2 viability	Gal4-VP16 FLuc
COc1cccc(/C=N/n2c(COc3ccccc3)n[nH]c2=S)c1OC	5%	i	.	20µM*	-11%	?
O=c1n(Cc2ccc(F)cc2)c2ccccc2c2nc(-c3ccccc3)nn12	-10%	.	.	.	-14%	.
CCN(CC)S(=O)(=O)c1ccc2oc(C(=O)N(C)Cc3ccccc3)c(C)c2c1	-12%	i	-17%	.	-25%	.
CCOC(=O)c1c(C)[nH]c(C)c1S(=O)(=O)N1CCCC(C(=O)NCc2ccc(N(C)C)cc2)C1 (configuration not stated)	-20%	i	0%	.	-4%	.
COC(=O)N/N=C(\C)c1ccccc1OC(F)F	39%	?	5%	4%	0%	-1%
Cc1cc(C)c2nc(Nc3nc(-c4ccccc4)cc(=O)[nH]3)nc(C)c2c1	-4%	i	-1%	0.63µM*	-14%	2.2µM*
CC(C)(C)c1ccc(/C=N/NC(=O)C2CCCC2)cc1	-17%	i	86%	44%	-23%	24%
O=C(Nc1nc2ccccc2[nH]1)c1ccccc1	?	i	?	6.3µM*	-35%	7.9µM*
O=C(O)Cn1nnc(-c2cccs2)n1	-3%	i	1%	-23%	3.2µM*	-8%
COc1ccc2ccccc2c1CN1CCc2nnc(CNC(=O)c3cccc(F)c3)n2CC1	.	i	.	.	.	.
COC(=O)c1ccc(COc2ccc(/C=N/NC(N)=S)cc2)o1	?	i	?	11µM*	-55%	?
Cc1ccc(OCCn2c(NC(=O)c3ccco3)nc3ccccc32)cc1	?	i	?	1.6µM*	-47%	2µM*
COC(=O)c1ccc(Cl)cc1NC(=O)N(Cc1ccc(OC)cc1)C1CCN(C(C)=O)CC1	-11%	?	0%	.	-42%	.
O=C(/C=C/c1ccco1)Nc1nc(-c2ccc(F)c(F)c2)cs1	?	i	.	31%	-29%	-12%
COC(=O)c1sccc1NC(=S)Nc1ccc(F)cc1	4%	i	3%	13µM*	14%	?
CC1COC2(CCN(c3nc(=O)c4cc(C(F)(F)F)cc([N+](=O)[O-])c4s3)CC2)O1 (configuration not stated)	.	.	68%	.	.	.
Cc1ccc2nc(C3CCCN(C(=S)Nc4cccc(C)c4C)C3)[nH]c2c1 (configuration not stated)	?	?	?	11µM*	-57%	?
COc1ccc2oc(=Nc3ccccc3)c(-c3nc4ccccc4[nH]3)cc2c1	112%	i	56%	10µM*	-8%	?
O=C(Nc1nccs1)c1ccc(S(=O)(=O)NCC2CCCCC2)cc1	?	i	-11%	11µM*	-5%	-3%
Cc1ccc(SCCNC(=S)Nc2cc(C)ccc2C)cc1	-18%	i	-3%	6.3µM*	-54%	7.9µM*
COc1cccc(OCCn2cc(/C=N/NC(=O)c3ccncc3)c3ccccc32)c1	?	i	?	?	-38%	10µM*
CN(C)c1ccc(C(=O)N2CCCC(Cn3cc(C(=O)N4CCCC4)nn3)C2)cc1 (configuration not stated)	.	i	.	.	.	.
CC(=O)c1cccc(NC(=S)NC(=O)c2cccc(Cl)c2)c1	-13%	i	62%	2.8µM*	-10%	10µM*
N#C/C(=N\Nc1cccc(C(F)(F)F)c1)C(=O)c1csc(-c2cccnc2)n1	?	25µM*	?	?	-26%	6%
Oc1ccc(Cl)cc1C1C=C(c2ccc3c(c2)OCO3)NC(c2cc(Br)ccc2F)N1 (configuration not stated)	7.9µM*	.	.	.	14µM*	.
COc1ccc(C(=O)N2CCN(Cc3cc(=O)n4nc(-c5ccccc5C)sc4n3)CC2)cc1OC	-30%	i	4%	.	-17%	.
CCC(C)NC(=O)c1c(N)n(/N=C/c2ccccn2)c2nc3ccccc3nc12 (configuration not stated)	20%	i	-2%	18µM*	0%	3%
